From PubChem BioAssay AID1159580 (chemical genetic matrix, 2015)
Out of some 5,500 compounds screened, about 2,000 (36%) were called active. Inconclusive results (about 18%) are left out. No stated cut-off is given here; in the data, active means normalized growth mostly below about 0.91 (no sharp cut-off); inconclusive means no clear call, values can overlap the other calls; inactive means mostly above about 0.92. Some of the results follow.

Assay: chemical genetic growth profiling, strain panel (AID 1159580);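 further: tested at 20 µM; growth read once vehicle control cultures reached saturation at 30 °C; 1 = growth at the plate median or of vehicle wells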
Conditions: S. cerevisiae deletion strains, growth OD

Measured: normalized growth

C/C=C(/C)C(=O)O[C@@H]1Cc2c(ccc3ccc(=O)oc23)OC1(C)C
inactive: locus YBR021W, strain FUR4, stronger effect = lower value 1.08 | locus YBR229C, strain ROT2, stronger effect = lower value 0.984 | locus YCL029C, strain bik1, stronger effect = lower value 1.01 | locus YDL035C, strain GPR1, stronger effect = lower value 0.974 | locus YDL074C, strain BRE1, stronger effect = lower value 0.976 | locus YDL101C, strain DUN1, stronger effect = lower value 1.01 | locus YDL134C, strain PPH21, stronger effect = lower value 0.947 | locus YDL185W, strain tfp1, stronger effect = lower value 1.01 | locus YDL192W, strain arf1, stronger effect = lower value 0.977 | locus YDR101C, strain arx1, stronger effect = lower value 1.03 | locus YDR150W, strain NUM1, stronger effect = lower value 0.934 | locus YDR162C, strain NBP2, stronger effect = lower value 0.927 | locus YDR318W, strain mcm21, stronger effect = lower value 0.962 | locus YDR388W, stronger effect = lower value 0.996 | locus YDR502C, strain sam2, stronger effect = lower value 1.03 | locus YEL061C, strain CIN8, stronger effect = lower value 0.95 | locus YER110C, stronger effect = lower value 1 | locus YER155C, strain BEM2, stronger effect = lower value 1 | locus YER167W, strain BCK2, stronger effect = lower value 0.978 | locus YGL078C, strain dbp3, stronger effect = lower value 0.991 | locus YGL086W, strain mad1, stronger effect = lower value 1.02 | locus YGL248W, strain PDE1, stronger effect = lower value 0.966 | locus YGR078C, strain PAC10, stronger effect = lower value 0.987 | locus YGR135W, strain pre9, stronger effect = lower value 0.97 | locus YGR252W, strain gcn5, stronger effect = lower value 1.05 | locus YHR030C, strain SLT2, stronger effect = lower value 0.992 | locus YHR079C, strain IRE1 (second series), stronger effect = lower value 0.987 | locus YHR094C, strain hxt1, stronger effect = lower value 0.989 | locus YHR129C, strain ARP1, stronger effect = lower value 0.973 | locus YHR200W, strain rpn10, stronger effect = lower value 1.01 | locus YIL066C, strain RNR3, stronger effect = lower value 0.979 | locus YIL073C, strain SPO22, stronger effect = lower value 0.96 | locus YIL125W, strain kgd1, stronger effect = lower value 1 | locus YIR030C, strain dcg1, stronger effect = lower value 0.989 | locus YJL095W, strain BCK1, stronger effect = lower value 0.937 | locus YJL134W, strain LCB3, stronger effect = lower value 0.985 | locus YJL168C, strain set2, stronger effect = lower value 1 | locus YJL187C, strain SWE1 (second series), stronger effect = lower value 0.984 | locus YJR043C, strain POL32, stronger effect = lower value 1.01 | locus YJR075W, strain HOC1, stronger effect = lower value 0.99 | locus YKL009W, strain mrt4, stronger effect = lower value 0.987 | locus YKL068W, stronger effect = lower value 0.983 | locus YKL085W, strain MDH1 (second series), stronger effect = lower value 0.978 | locus YKL085W, strain MDH1, stronger effect = lower value 0.978 | locus YKL190W, strain CNB1, stronger effect = lower value 0.935 | locus YKR001C, strain vps1, stronger effect = lower value 0.998 | locus YLR039C, strain RIC1, stronger effect = lower value 0.792 | locus YLR058C, strain SHM2, stronger effect = lower value 0.97 | locus YLR102C, strain apc9, stronger effect = lower value 0.99 | locus YLR262C, strain YPT6, stronger effect = lower value 0.761 | locus YLR268W, strain sec22, stronger effect = lower value 1 | locus YLR330W, strain CHS5, stronger effect = lower value 0.989 | locus YLR342W, strain FKS1 (second series), stronger effect = lower value 0.987 | locus YLR371W, strain rom2, stronger effect = lower value 1 | locus YLR418C, strain cdc73, stronger effect = lower value 1.06 | locus YML016C, strain PPZ1, stronger effect = lower value 0.987 | locus YML032C, strain rad52, stronger effect = lower value 0.969 | locus YML124C, strain tub3, stronger effect = lower value 0.982 | locus YMR078C, strain ctf18, stronger effect = lower value 0.985 | locus YMR223W, strain ubp8, stronger effect = lower value 0.974 | locus YMR307W, strain GAS1, stronger effect = lower value 0.716 | locus YNL067W, strain RPL9B, stronger effect = lower value 0.951 | locus YNL153C, strain GIM3, stronger effect = lower value 0.996 | locus YNL233W, strain BNI4, stronger effect = lower value 1 | locus YNL250W, strain rad50, stronger effect = lower value 0.981 | locus YNL271C, strain bni1, stronger effect = lower value 0.989 | locus YNL298W, strain CLA4, stronger effect = lower value 0.984 | locus YNL307C, strain MCK1, stronger effect = lower value 1 | locus YNR052C, strain pop2, stronger effect = lower value 0.915 | locus YOL012C, strain htz1 0.999 | locus YOL147C, strain pex11, stronger effect = lower value 0.99 | locus YOR061W, strain CKA2, stronger effect = lower value 0.974 | locus YOR069W, strain VPS5, stronger effect = lower value 0.975 | locus YOR136W, strain idh2, stronger effect = lower value 1.03 | locus YOR144C, strain elg1, stronger effect = lower value 0.992 | locus YOR184W, strain ser1, stronger effect = lower value 0.932 | locus YOR316C, strain cot1, stronger effect = lower value 0.987 | locus YPL241C, strain CIN2, stronger effect = lower value 0.953 | locus YPR119W, strain clb2, stronger effect = lower value 0.976 | locus YPR141C, strain kar3, stronger effect = lower value 0.981 | locus YPR163C, strain tif3, stronger effect = lower value 0.987 | locus YPR167C, strain met16, stronger effect = lower value 0.98 | strain wtn01, stronger effect = lower value 1.04
